Hits are enriched below; roughly 1.7% of the tested compounds scored in any of these assays.
beta cell repl: inducers of beta-cell replication in MIN6 cells; proliferation, % at 10 µM; 330,000 tested, 0.29% active; MIN6 cells proliferation, ATPlite luminescence, 48 h; cells starved in 0.2% serum; 100% = growth in 10% serum;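 active = compounds whose signal lies at least 3.5 SD above the mean of all wells on their plate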;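 also: 0% = DMSO-treated cells in low-serum medium and 100% = 10% serum control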
OPRM1-OPRD1 inv: inverse agonist of human OPRM1-OPRD1 heterodimerization; cell-based MOR-DOR heterodimer luminescence, inverse agonism; inhibition, % at 9.3 µM; 340,000 tested, 0.21% active; AID 504357; in the data active = inhibition above about 22%, passing the limit was not always enough;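 also: 0% = cells with DMSO and 100% = wells without cells with DMSO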
OPRM1-OPRD1 ag: agonists of human mu-delta opioid receptor heterodimerization; cells, OPRM1-OPRD1 heterodimerization, luminescence; activation, % at 9.3 µM; 340,000 tested, 0.3% active; AID 504326; in the data active = activation above about 18%;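 also: 0% = vehicle-treated cells and 100% = reference agonist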
HTR5A inv ag: inverse agonist of human HTR5A in OPRM1-OPRD1 counter-screen | HTR5A cell line, luminescence, inverse agonism | inhibition, % at 9.3 µM | 340,000 tested, 0.083% active; in the data active = inhibition mostly above about 23%, no sharp cut-off; inactive = mostly below about 18%;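 also: 0% = cells with DMSO and 100% = no-cell wells with DMSO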
V-ATPase pH: alters yeast V-ATPase proton transport | AID 504577 | response, % at 10 µM | S. cerevisiae, pHLuorin cytosolic pH fluorescence | 350,000 tested, 0.37% active; in the data active = response mostly above about 7.3%, no sharp cut-off; inactive = mostly below about 5.4%; also: actives read high
HTR5A ag ctr: counter-screen for OPRM1-OPRD1 agonists: human HTR5A agonism; HTR5A agonist assay, luminescence, cell-based; activation, % at 9.3 µM; 340,000 tested, 0.61% active; in the data active = activation mostly above about 9.5%, no sharp cut-off; inactive = mostly below about 7.6%;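 also: 0% = cells with vehicle only and 100% = reference agonist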
Active calls of the source: *; . = not tested or not shown.

SMILES	beta cell repl	OPRM1-OPRD1 inv	OPRM1-OPRD1 ag	HTR5A inv ag	V-ATPase pH	HTR5A ag ctr
CC(=O)CC1(OC(C)=O)C(=O)N(C)c2ccccc21 (stereo not drawn)	-7	24	-4	14	-2	-5
c1ccc(N=C2SCCCS2)cc1	.	.	.	.	3	.
O=C(CCc1ccccc1)NC(NC(=S)Nc1ccc(Cl)cc1)C(Cl)(Cl)Cl (stereo not drawn)	0	-94	17	-11	1	12*
O=C(Cc1cccs1)N/N=C\c1ccc([N+](=O)[O-])s1	-6	-24	5	-8	-1	3
COc1ccc(S(=O)(=O)N2CCN(c3cnccn3)CC2)cc1OC	-3	7	-1	4	16*	-1
CCn1c(=O)c2c(nc3n2CCCN3c2cccc(C)c2)n(C)c1=O	-1	18	-4	-3	3	-1
Cc1cc(C)n(C(C)CNS(=O)(=O)c2ccc(Cl)cc2)n1 (stereo not drawn)	0	16	-3	7	-3	-3
Nc1ccc(SCC(=O)Nc2cccc([N+](=O)[O-])c2)cc1	-3	16	-3	8	-3	-3
COc1ccc(OCC(=O)N2CCC(n3nccc3NC(=O)C3CC3)CC2)cc1	1	15	-3	-3	-2	-1
Fc1ccccc1N=C1NN=C(c2ccccc2)CS1	-6	14	-3	-52	0	11*
COc1ccc(NC(=O)COc2cccc3c2OC(C)(C)C3)c(OC)c1	9	3	0	-52	-2	13*
O=C(c1ccccc1CCc1ccccc1)N1CCCC1	-3	4	-1	8	40*	-2
Cc1ccccc1NC(=O)c1cc(=O)c2ccccc2o1	1	3	-1	-9	3	2
CCN1CCCC1CNS(=O)(=O)c1ccc(Cl)c(C(F)(F)F)c1 (stereo not drawn)	1	14	-3	22	0	13*
Cc1noc(C)c1COC(=O)c1ccc2c(c1)S(=O)(=O)c1ccccc1C2=O	-3	-39	7	-34	3	10*
O=C(CN(C(=O)c1ccco1)c1cccc(F)c1)NCc1ccc(F)cc1	0	5	-1	-27	1	11*
CCN1C(=O)[C@H]2[C@@H](c3ccc(C)cc3)N3C(=O)N(c4cccc(Br)c4)C(=O)[C@@]3(Cc3ccccc3)[C@H]2C1=O	-3	12	-2	10	13*	9
COc1ccc2ccccc2c1/C=N\NC(=O)c1ccc(C)s1	1	5	-1	-15	1	-3
COc1ccc(C(=O)c2c(N)sc3c2CCN(C)C3)cc1	8.0*	4	-1	1	-1	0
COC(=O)Cc1cc(=O)oc2cc(O)ccc12	0	13	-3	0	0	0
COC(=O)[C@H]1C[C@H](OC(=O)NC2CCCC2)[C@@]2(O)CN(S(=O)(=O)c3ccc(C)cc3)CC2[C@H]1C(=O)OC (stereo partly drawn)	.	.	.	.	0	.
CCC(=O)N1N=C(c2cccc(NS(C)(=O)=O)c2)CC1c1cccs1 (stereo not drawn)	0	16	-3	-38	4	14*
O=C(/C=C/c1ccccc1)c1ccc2c(c1)OCCCCO2	-7	3	-1	11	3	-2
O=C(NCCc1c[nH]c2ccccc12)C(F)(F)F	-1	11	-2	-73	-4	14*
CC1CC(C)CN(C(=O)c2ccc(S(=O)(=O)N3CCCCC3)cc2)C1 (stereo not drawn)	-3	7	-1	-3	-1	4
SMILES	beta cell repl	OPRM1-OPRD1 inv	OPRM1-OPRD1 ag	HTR5A inv ag	V-ATPase pH	HTR5A ag ctr
CN(C)/C=N/C(=S)Nc1ccc(Cl)cc1Cl	-1	11	-2	18	-1	-7
CCC(=O)Nc1cccc(SC)c1	2	-17	3	15	6	13*
COc1cc(/C=C2\SC(=S)N(Nc3ncc(C(F)(F)F)cc3Cl)C2=O)ccc1O	-5	6	-1	41*	9	-9
CCn1c(Cc2cccs2)nnc1SCC(=O)Nc1ccc(OC)c(OC)c1	3	7	-1	-40	-5	9.7*
CC1CCCN(CC(=O)Nc2cc(S(=O)(=O)N3CCOCC3)ccc2N2CCCC2)C1 (stereo not drawn)	-3	5	-1	2	-5	-1
O=C(CN1CCN(CCC(=O)Nc2ccccc2F)CC1)Nc1ccc(Cl)cc1	-2	10	-2	-29	-4	13*
Cc1[nH]n2c(=O)c3c(nc2c1-c1ccccc1)CCC3	-3	15	-4	-16	-4	-2
Cc1ccc(-c2nnc(SCC(=O)NC(=O)Nc3ccc(C)cc3C)n2N)cc1	0	6	-1	-6	3	2
CCOC(=O)C(C(=O)OCC)C(C(=O)OCC)N1CCOCC1 (stereo not drawn)	-5	6	-1	-8	12*	4
CCOc1cccc(/C=C/c2ccc3cccc(O)c3n2)c1O	-5	-29	6	18	-3	-5
O=CC1=C(c2ccccc2)Oc2ccccc2O1	-5	-29	6	-42	-3	11*
NC(=O)COC(=O)c1ccc2c(c1)S(=O)(=O)c1ccccc1C2=O	-1	-42	6	-7	-1	6
CCCN(CC(=O)Nc1ccccc1C)C(=O)COc1ccc2c(c1)CCC2	-3	11	-3	-7	3	3
COc1ccc2c(c1)[nH]c1c(Cl)ncnc12	2	-11	2	9	-2	12*
O=C(COc1ccc(-c2nnco2)cc1)N1CCOCC1	3	8	-2	-12	15*	3
Fc1ccc(-[n+]2nc(Nc3ccccc3)sc2-c2c3ccccc3cc3ccccc23)cc1	-7	-58	10	-15	4	17*
CCOCC(=O)Nc1nc2ccc(OCC)cc2s1	-5	16	-3	-1	4	-2
CCOc1ccc(C(=O)NC2CCCCCCC2)cc1	-4	8	-1	4	3	7
COc1cccc2cc(C(=O)NCCc3ccccc3)oc12	2	9	-2	-2	2	0
O=C(NCC1CCCO1)c1ccc(CSCc2cccc(F)c2)o1 (stereo not drawn)	0	8	-1	-12	1	4
CCOc1cc2[nH]c(=S)n(Cc3ccc(C(=O)O)cc3)c(=O)c2cc1OCC	0	3	0	2	-1	0
Cc1ccc2[nH]c3c(Cl)ncnc3c2c1	-3	.	.	.	1	.
CC(=O)Nc1ccc(S(=O)(=O)NCCc2cn3nc(C)c(C)nc3n2)cc1	0	7	-1	10	2	-2

Source: PubChem BioAssay
